Source: PubChem BioAssay (National Center for Advancing Translational Sciences (NCATS))
Sampled rows, rich in hits. Any-hit rate of the full collection: about 2.2%.
aSyn yeast inh: rescues yeast growth from alpha-synuclein toxicity. Yeast expressing alpha-synuclein, growth rescue, BacTiter-Glo, 24 h. Potency, µM (series often up to 46.1 µM), without a hit: at the highest dose growth rescue (activation), hits mostly activators. hit rate 0.14% among 370,000. AID 652106; also: % of control where 0% means no effect; nearly all actives have a fitted effect of over 65% in size
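Rescue of yeast growth: cells expressing toxic alpha-synuclein, induced in galactose at OD600 0.02, incubated with compound 24 h at 30 C. ATP luminescence quantified growth; inhibitors of toxicity appear as activators.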
Abeta yeast res: restores growth of yeast expressing A-beta42 peptide | yeast expressing A-beta42, growth rescue, OD600, 48 h; response scale: 0% DMSO, 100% iron-clioquinol control | hit rate 0.063% among 410,000 | Potency, µM (titrated, usually from 46.1 µM), most hits filed as activators; also: nearly all actives have a fitted effect of over 55% in size
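Yeast A-beta toxicity model in growth medium with pinned compounds, 48 h at 30 C; growth read as absorbance at 600 nm. Normalized to FeCl3/clioquinol equimolar mix (positive) and DMSO (negative).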
FUS yeast rescue: suppressors of FUS proteinopathy in yeast; Potency, µM (titrated, usually from 76.6 µM), most hits filed as activators; AID 1347120; S. cerevisiae FUS-expressing, growth rescue, OD600, 24 h; hit rate 0.24% among 390,000;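 also: plate controls were DMSO vehicle for no effect and reference control for full effect; nearly all actives have a fitted effect of over 55% in size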
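Read-out: OD at 600 nm after 24hr at 30C, reporting rescue of FUS-induced yeast toxicity. Cells at OD 0.005 in galactose (2%) minimal medium; compounds tested in a dilution series; CP55940 titration from 92uM final as control.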
Mito fusion yeast: blocks mitochondrial division or promotes mitochondrial fusion. Potency, µM (top dose mostly 46.1 µM), for inactives: at the top dose growth rescue (activation), usual class: activators. S. cerevisiae fusion-defective mutant growth rescue, CellTiterGlo 48 h. hit rate 0.23% among 320,000; also: % of control where 0% means no effect; nearly all actives have a fitted effect of over 45% in size
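Compounds are tested for their ability to restore growth of mitochondrial fusion-defective yeast strains at non-permissive 37C in YPEG medium over 48 hours. Viability is quantified by luciferase luminescence.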
TDP43 rescue: rescues yeast growth from TDP-43 toxicity; TDP-43 expressing yeast growth rescue, BacTiter-Glo, 24 h; Potency, µM (highest dose often 46.1 µM), for the others: top-dose growth rescue (activation), most hits filed as activators; hit rate 1.8% among 410,000; also: % of control where 0% means no effect; nearly all actives have a fitted effect of over 50% in size
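Growth rescue of TDP-43-toxic yeast measured as ATP luminescence (BacTiter-Glo). Cells grown to mid-log in raffinose, induced in galactose at OD600=0.02, exposed to compound 24 hr at 30 deg C.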
* hit, by the source's call; i = inactive; ? = inconclusive; nt = no result shown; ! = repeats disagree. Calls follow the shape of the dose curve; as a rule, active = well fitted curve in the direction sought with a large enough effect; inconclusive = small, poorly fitted or top-dose-only effect, or another doubt; inactive = no such curve, though single readings can be large; an effect the other way counts as inactive or inconclusive. Potency is read from the fitted curve at half-maximal effect.

SMILES	aSyn yeast inh	Abeta yeast res	FUS yeast rescue	Mito fusion yeast	TDP43 rescue
Cc1cc(C)c(OCC(=O)Nc2cccc(-c3nc4ncccc4o3)c2)c(Br)c1	nt	i	i	nt	24%
Cc1cc(C)c(S(=O)(=O)N2CCN(C(=O)c3ccc4c(c3)OCO4)CC2)c(C)c1	9%	i	i	5%	16µM*
Clc1cccc2sc(N3CCN(c4ccccc4)CC3)nc12	0%	i	i	?	3.5µM*
CCc1nc(NCc2ccc3c(c2)OCO3)c2oc3ccccc3c2n1	-12%	i	i	19%	11µM*
CNc1ccc(/C=C/c2ccnc3ccccc23)cc1	-8%	nt	nt	nt	nt
Brc1cccc[n+]1CCCC[n+]1ccccc1Br	1%	nt	nt	nt	nt
CCOC(=O)c1cccc(NC(=O)CC2C(=O)N(c3ccc(C)cc3)C(=O)N2Cc2cccc(OC)c2)c1 (configuration not stated)	nt	i	i	nt	3%
Cc1ccc2oc(C(=O)NCc3ccc4c(c3)OCO4)c(C)c2c1	-5%	i	i	-2%	22µM*
CCCc1cc(C(=O)Nc2c(C)nn(Cc3c(Cl)cccc3Cl)c2C)no1	nt	i	i	nt	0%
O=C(N/N=C/C(Br)=C/c1ccccc1)C1CC1	10%	i	i	4%	22µM*
COc1ccc(-n2ncc(C(=O)Nc3ccc4c(c3)OCO4)c2C2CCN(C(=O)OC(C)(C)C)CC2)cc1	nt	i	?	nt	-7%
COc1ccc(-c2coc3c(C(=O)Nc4ccc(OC)nc4)cccc23)c(C)c1	-17%	i	i	nt	35µM*
O=C(Nc1ccc(N2CCN(C(=O)c3ccccc3F)CC2)cc1)c1cncc(Br)c1	7%	i	nt	3%	?
Cc1nc2ccccc2nc1Nc1cccc(Cl)c1	13%	?	i	4%	13µM*
C#CCOCCOCCOCCNc1nc(N2CCN(C(=O)CCCCCCCCCCNC(=O)[C@H](CCCCN)n3cc(C[C@@H](C)CC)nn3)CC2)nc(N2CCN(C(=O)CCCCCCCCCCNC(=O)[C@@H]([C@H](C)O)n3cc(C)nn3)CC2)n1	-60%	i	?	-5%	32%
Cc1ccc(CNC(=O)c2ccc(N3CCC4(CC3)CC(c3cccc(Br)c3)=NO4)c(NC(=O)c3ccco3)c2)cc1	-3%	i	?	-9%	0%
CC(C)(C)NC(=O)NC(=O)COc1ccc(Br)cc1Br	9%	i	i	?	28µM*
O=C(Nc1ccccc1N1CCOCC1)c1ccc2ccccc2n1	9%	i	i	?	13µM*
COc1ccc([C@H]2CC(=O)C=C(c3ccc(C)cc3)C2)cc1OC	4%	i	i	17%	13µM*
COC(=O)[C@]12C[C@H](CC(=O)N3CCCC3)C(=O)N(CCc3ccc(OC)c(OC)c3)C1=C[C@H](C(C)C)O[C@@H]2C1CC1	nt	nt	i	nt	nt
CC(C)Oc1ccc2c(=O)c(-c3ccccc3)coc2c1	12%	i	i	25µM*!	?
COc1ccc(Cl)cc1NC(=O)Cn1ccn(-c2cc(C)cc(C)c2)c(=O)c1=O	nt	i	?	nt	8%
Cc1[nH]c2ccccc2c1C(c1ccccc1)c1ccc(Cl)s1 (configuration not stated)	nt	?	i	nt	35µM*
COc1ccc(C(=O)N2CC3(CC(c4cccc(NC(=O)COc5ccc(Cl)cc5)c4)=NO3)C[C@@H]2C(N)=O)cc1 (some centres not stated)	2%	i	35µM*	15%	4%
C[C@H]1CN([C@@H](C)CO)C(=O)c2cc(Br)cnc2O[C@H]1CN(C)C(=O)Cc1ccccn1	7%	i	i	nt	0%
SMILES	aSyn yeast inh	Abeta yeast res	FUS yeast rescue	Mito fusion yeast	TDP43 rescue
CCc1cccc(NC(=O)CSc2nc3ccccc3nc2N2CCCCC2)c1	7%	i	i	nt	-4%
COc1cc(CNn2c(C)n[nH]c2=S)cc(Br)c1OCc1ccc(F)cc1	3%	i	i	?	35µM*
Cc1cc(Br)c2nc(-c3ccccc3)c(Cc3cccc(Cl)c3)n2c1	-7%	i	?	nt	11µM*
COc1cc(NC(=O)COc2cc(O)c3c(c2)OC(C)(C)CC3=O)cc(OC)c1	7%	i	?	-1%	?
O=C(Nc1ccon1)Nc1ccccc1C(F)(F)F	-1%	i	i	-2%	9%
C=CCn1c(N)c(C(=O)Nc2cccc(C)c2)c2nc3ccccc3nc21	8%	i	i	-8%	25µM*
CCNC(=O)c1c(NC(=O)Cc2coc3cc(C)cc(C)c23)sc2c1CCCC2	nt	i	i	nt	3%
CCOC(=O)c1ccc(NC(=S)NC(=O)C2CCCC2)cc1	4%	?	i	-9%	0%
CCc1nn2c(-c3ccco3)ccnc2c1-c1ccc(F)cc1	nt	i	i	nt	17%
COc1c(F)cccc1C1=CC(=O)C[C@H](c2ccc3c(c2)OCO3)C1	10%	i	i	?	22µM*
Cc1nc2scc(-c3ccc(Cl)cc3)c2c(=O)n1N	0%	i	i	2%	11%
O=C1C(Cl)=C(Nc2ccccc2O)C(=O)N1c1ccccc1	-1%	i	i	-4%	35µM*
Cc1ccc(S(=O)(=O)N2CCN(C(=O)CCOc3cc(C)ccc3C)CC2)cc1	10%	i	i	6%	35µM*
Cc1noc(-c2ccccc2OCC(=O)Nc2ccccc2[N+](=O)[O-])n1	nt	i	i	nt	20µM*
O=C(CNS(=O)(=O)c1ccc(Br)s1)NCc1ccccc1	-14%	i	i	1%	-16%
CC(C)c1nnc(NC(=O)c2nc(S(=O)(=O)Cc3ccccc3)ncc2Cl)s1	13%	i	i	-38%	8.9µM*
CCOC(=O)c1cccc(NS(=O)(=O)c2ccc(-c3coc(C)n3)cc2)c1	6%	i	i	nt	35µM*
O=C1CSC(=S)N1c1ccccc1	-6%	i	nt	nt	14%
CCCC(=O)N1CCN(c2nc(CC(C)C)c3c(c2C#N)CCC3)CC1	1%	i	?	24%	11µM*
COc1ccc(CN(CC2CCC(C(=O)O)CC2)C(=S)Nc2cc(C)ccc2C)cc1 (configuration not stated)	10%	i	i	1%	22µM*
Cc1ccc(C)c(S(=O)(=O)N2CCN(c3nc(-c4cccnc4)nc4ccccc34)CC2)c1	9%	i	i	?	16µM*
COc1ccc(S(=O)(=O)NCc2ccccc2)cc1Br	nt	nt	nt	-1%	nt
CCCN1C(=O)c2ccccc2NC1c1ccc(OC)c(COc2cccc(C)c2C)c1 (configuration not stated)	4%	nt	nt	nt	nt
O=C(O/N=C1\CCCc2ccccc21)c1cccc(Cl)c1	1%	i	i	18%	5µM*
O=S(=O)(Oc1ccc(C(=S)N2CCOCC2)cc1)c1ccc(Cl)cc1	3%	i	i	0%	18µM*
CCN1C(=O)[C@H]2[C@@H](c3ccc(-c4ccc(C(C)=O)cc4)c(OC)c3)N3CCCC[C@@]3(C(=O)OC)[C@H]2C1=O	?	i	?	nt	14µM*
COc1ccccc1-c1nc(C(=O)NCC2CCCO2)cc2c1[nH]c1ccccc12 (configuration not stated)	-12%	i	?	15%	20µM*
